Data on 40 molecules can be found in PubChem BioAssay (Tox21).

Values without a mark were called inactive. Calls of active or inactive are those of the source. The call rests on the fitted dose curve; in most records, active means well fitted curve in the direction sought with a large enough effect in the repeat runs; inconclusive means weak or mixed curves; inactive means flat fitted curve, though single readings scatter.
On the % scale 0 is the no-effect control and ±100 the full control effect.

This experiment in a line: qHTS assay to test for compound auto fluorescence at 535 nm (green) in HEK293 cells (AID 720680). The note with it: green autofluorescence 485/535 nm; series mostly up to 91.3 µM. An excerpt:
U.S. Tox21 Program National Center for Advancing Translational Sciences [NCATS] NIH Chemical Genomics Center [NCGC] U.S. Environmental Protection Agency [EPA] National Institutes of Environmental Health Sciences [NIEHS] National Toxicology Program [NTP] U.S. Food and Drug Administration [FDA] Tox21 Assay Overview: Compound auto fluorescence often interferes with screening of the compound library against various biological targets and signaling pathways. Some of these compounds may have fluorophoric properties. Such properties may interfere with the assay outputs resulting in false positives and/or negatives. To decrease such complications and ensure the compound activities are relevant in terms of biological response, the Tox21 10K compound library was screened for auto fluorescence. From the fluorophores used as reporter signals in our screening assays, the auto fluorescence equivalencies of compounds against three fluorophores have been evaluated: Triamterene, Fluorescein and Rose Bengal sodium for blue, green and red fluorescence, respectively. The fluorescence intensities were measured using Excitation/Emission wavelengths at 405/460nm, 485/535nm and 540/590nm for blue, green and red labels, respectively. This assay includes the green fluorescence data.
Tox21 Assay Protocol Summary: 2,000 HEK293 cells in 5 uL of culture medium containing 10% dialyzed FBS per well were dispensed into black wall/clear bottom 1536-well plates using a Multidrop Combi Dispenser (Thermo Scientific). The assay plates were incubated for 4-5 hr at 37C to allow cell attachment to the well bottom, followed by the transfer of 23 nL compound or DMSO vehicle by a pintool work station (Kalypsys, San Diego, CA). After the assay plates were incubated overnight at 37C and 5% CO2, fluorescence intensities in the assay plates were measured by an Envision (PerkinElmer, Shelton, CT) plate reader using three labels for measuring blue, green and red fluorescence at […] 460, 535 and 590nm respectively.
For orientation: qHTS replaces the single test concentration by a dilution series.
In the case of `C#CCOC(=O)[C@@H](C)Oc1ccc(Oc2ncc(Cl)cc2F)cc1`, the molecule was classed as inactive.

As to `C[Si](C)O[Si](C)(C)O[Si](C)(C)O[Si](C)C`, the molecule was classed as inactive.

Consider `C=Cc1c(C)c2cc3[nH]c(cc4nc(cc5nc(cc1[nH]2)C(C)=C5CCC(=O)O)C(CCC(=O)O)=C4C)c(C)c3C=C`, for which the molecule was called inactive. On the same count and under the same terms, to `CC(C)c1cccc(C(C)C)c1NC(=O)NS(=O)(=O)c1cc(C(C)(C)O)co1` belongs “inactive”; to `Nc1nc(N)c2nc(CNc3ccc(C(=O)N[C@@H](CCC(=O)O)C(=O)O)cc3)cnc2n1`, “inactive”. On the same count and under the same terms, to `CC(=O)[C@@]1(O)CC[C@H]2[C@@H]3C[C@H](C)C4=CC(=O)CC[C@]4(C)[C@H]3CC[C@@]21C` belongs “inactive”; to `CC(CN)CCCN` (stereo not given), “inactive”; to `COc1cc(C(C)(C)C)c(O)c(C(C)(C)C)c1`, “inactive”. Turning to `Cn1c(=O)c2c(ncn2CC(O)CO)n(C)c1=O` (stereo not given), the fluorescence, % of fluorescein is -0.0383% [at 18.6 µM]. As to `CC(C)NCC(O)COc1ccc(CC(N)=O)cc1` (stereo not given), the result was inactive. On to `CN(C)CCCNCCCN`, for which the molecule was called inactive. The same measure, in the same setting: the result for `CN(C)CC/C=C1\c2ccccc2COc2ccccc21` reads “inactive”; that for `CC(C)(C)c1cc(O)c(C(C)(C)C)cc1O`, “inactive”; that for `O=C(O)C(c1ccc(Cl)cc1)c1ccc(Cl)cc1`, “inactive”. Same read-out and setting: the result for `Cc1cc(CC(=O)O)c(C)n1-c1ccc(Cl)cc1` reads “inactive”; that for `Cc1cc(C)c(S(=O)(=O)O)cc1N=Nc1cc(S(=O)(=O)O)c2ccccc2c1O`, “inactive”. With `COCCO`, the outcome was inactive.

Turning to `O=C(c1ccc(O)cc1)c1ccc(O)cc1`, the call was inactive.

For `O=c1c2ccccc2nnn1CCl`, the result was inactive. As to `C1=Cc2ccccc2C1`, the molecule was classed as inactive. On the same count and under the same terms, to `CCCc1ccccc1` belongs “inactive”; to `Nc1nc(CC(=O)O)cs1`, “inactive”; to `Oc1ccc(O)c2c(O)cccc12`, “inactive”. Same read-out and setting: the result for `CCCCOC(=O)c1ccccc1C(=O)OCC(CC)CCCC` (stereo not given) reads “inactive”.

As to `CC(C)(C)C1CCCCC1O` (stereo not given), the result was inactive. With `CCCCCCCCCC=O`, the outcome was inactive.

As to `c1ccc(-c2nc[nH]c2-c2ccccc2)cc1`, the call was inactive. The same measure, in the same setting: the result for `CN(C(=O)CCCOc1ccc2[nH]c(=O)ccc2c1)C1CCCCC1` reads “inactive”; that for `CC/C(=C\C(=N/O)C(N)=O)C(C)[N+](=O)[O-]` (stereo not given), “inactive”. On the same count and under the same terms, to `CC(Cc1cccc(C(F)(F)F)c1)NCCOC(=O)c1ccccc1` (stereo not given) belongs “inactive”; to `Cc1ccccn1`, “inactive”. Same read-out and setting: to `CC[C@H](C)[C@@H](C(=O)O)n1sc2ccccc2c1=O` belongs “inactive”; to `CCN(CC)CCNC(C(=O)OCCC(C)C)c1ccccc1` (stereo not given), “inactive”. `CCOC(=O)[C@H](CCc1ccccc1)N[C@H]1CCc2ccccc2N(CC(=O)O)C1=O`: the result was inactive.

Take `Oc1ccc(C(O)CNCCCCCCNCC(O)c2ccc(O)c(O)c2)cc1O` (stereo not given): the outcome was inactive. For `CCCCCOC(=O)COc1cc(N2C(=O)C3=C(CCCC3)C2=O)c(F)cc1Cl`, the molecule was classed as inactive. With `CCN(CC)CCOC(=O)C1(c2ccccc2)CCCC1`, the call was inactive.

Turning to `O=C(O)COC(=O)Cc1ccccc1Nc1c(Cl)cccc1Cl`, the fluorescence, % of fluorescein is 0.0784% [at 18.6 µM]. Regarding `OC(CCN1CCCCC1)(c1ccccc1)C1CCCCC1` (stereo not given), the result was inactive. The same measure, in the same setting: to `c1ccc(CNCc2ccccc2)cc1` belongs “inactive”.
